Where “and” joins values, the source holds several entries; their conditions need not be identical. Identical values can stand only once. Inconclusive results are not listed. Entries that show only a call come without a potency. Calls of active or inactive are those of the source. Unless noted, calls come from the whole dose curve; as a rule, active = well fitted curve in the direction sought with a large enough effect in the repeat runs; inconclusive = weak or mixed curves; inactive = no such curve, though single readings can be large; an effect the other way counts as inactive or inconclusive.
Tests used:
[1] = qHTS assay to identify small molecule agonists of the hypoxia (HIF-1) signaling pathway - cell viability counter screen (AID 1224844; calls by dose curve; note: nearly all actives have a fitted effect of over 50% in size)
Procedure, shortened: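 CellTiter-Glo luminescence read-out, 30 min RT, taken in the same wells as the beta-lactamase HRE reporter assay; HRE-bla ME-180 cells, 0.5% dialyzed FBS, 17 hr compound treatment at 37C, 5% CO2.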

[2] = qHTS assay to identify small molecule agonists of H2AX (AID 1224845; active = well fitted activation curve with a large enough effect in the signal ratio in the repeat runs, not every such curve was filed as active; the % refers to the signal ratio)
Procedure, shortened: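 Phospho-H2AX Ser139 measured by HTRF (ex 320 nm; em 665 and 620 nm) after 24 hr antibody incubation. Compounds, 15 concentrations, 0.76% DMSO, were applied to CHO-K1 cells for 3hr at 37C before lysis.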

[3] = qHTS assay to identify small molecule agonists of the hypoxia (HIF-1) signaling pathway (AID 1224846; active = well fitted activation curve with a large enough effect in the signal ratio in the repeat runs, not every such curve was filed as active; the % refers to the signal ratio)
Procedure, shortened: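 Beta-lactamase FRET read-out (CCF4-AM substrate) from ME-180 cells carrying an HRE-driven bla reporter, after 17 hrs compound exposure at 37C/5% CO2. Cells were seeded at 2,000 per well in 0.5% dialyzed FBS medium and preincubated 5 hrs.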

[4] = qHTS assay to identify small molecule agonists of H2AX - cell viability counter screen (AID 1224847; calls by dose curve; note: top concentration of the series differs between compounds; nearly all actives have a fitted effect of over 30% in size)
Procedure, shortened: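 Wild-type CHO-K1 cells (10% FBS medium) were plated overnight at 37C, exposed to compounds at 15 concentrations for 3 hr at 37C (0.76% DMSO final), and viability was read as CellTiter-Glo luminescence after 30 min at room temperature.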

[5] = qHTS RealTime-Glo MT Cell Viability Assay in HepG2 cells - 24 hour (AID 1224867); note: nearly all actives have a fitted effect of over 50% in size
Procedure, shortened: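 Cells + NanoLuc/prosubstrate dispensed (600 cells/well) → 5 h at 37 C/5% CO2 → compounds in DMSO transferred → 40 h incubation at 37 C, luminescence read at 0, 8, 16, 24, 32, 40 h.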

[6] = qHTS RealTime-Glo MT Cell Viability Assay in HEK293 cells - 32 hour (AID 1224868); note: nearly all actives have a fitted effect of over 50% in size; note: potency is the fitted concentration of half-maximal effect
Procedure, shortened: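 Tox21 10K qHTS, HEK293, 600 cells/well, RealTime-Glo reagent co-dispensed with cells; 5 h preincubation, compound by pintool, 37 C, luminescence at 0–40 h.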

[7] = A CellTox Green Cytotoxicity Assay to monitor cytotoxicity in HEK293 cells - 0 hour (AID 1224869); note: nearly all actives have a fitted effect of over 50% in size
Procedure, shortened: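 Read-out: fluorescence of a cell-impermeant cyanine dye staining DNA of dead cells, proportional to cytotoxicity. HEK293, 600 cells/well with reagent, compound (23 nL DMSO) added after 5 h; reads at 0, 8, 16, 24, 32, 40 h.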

[8] = qHTS RealTime-Glo MT Cell Viability Assay in HepG2 cells - 40 hour (AID 1224870); note: nearly all actives have a fitted effect of over 50% in size
Procedure, shortened: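 Real-time viability: cells seeded at 600 per well together with NanoLuc and cell-permeant prosubstrate, compounds added after 5 h incubation. Luminescence tracked at 0, 8, 16, 24, 32 and 40 h of exposure.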

[9] = qHTS assay to identify small molecule antagonists of the estrogen related receptor (ERR) signaling pathway from Tox21 library (AID 1224848); note: nearly all actives have a fitted effect of over 50% in size
Procedure, shortened: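 Luciferase luminescence (ONE-Glo, 30 min room temperature) was the read-out. Cells of the NTP-supplied ERR line, 2,000 per well, were given 6 h at 37 C before compound addition in DMSO and 18 h exposure at 37 C.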

[10] = qHTS assay to identify small molecule agonists of the estrogen related receptor (ERR) signaling pathway from Tox21 library (AID 1224849; calls by dose curve; note: nearly all actives have a fitted effect of over 15% in size); conditions: ERR reporter cell line, ONE-Glo luciferase, 18 h
Procedure, shortened: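 Luminescence readout (ONE-Glo, 30 min RT) after 18 h compound exposure at 37 C of NTP-supplied ERR reporter cells; cells were plated 6 h before compound addition by pin tool.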

SMILES | Potency [1] | Potency [2] | outcome [3] | Potency [4] | Potency [5] | Potency [6] | Potency [7] | Potency [8] | Potency [9] | activity change, positive = activation ([10]; at 42.5 µM (top of the series)) | activity change, positive = activation ([10]; at 92.4 µM (top of the series))
Cc1ccccc1Cl | inactive | inactive | inactive | inactive | inactive | inactive | inactive | inactive | – | – | –
Cc1ccc([N+](=O)[O-])cc1N | inactive | inactive | inactive | inactive | inactive | inactive | inactive | inactive | – | – | –
CO[Si](CCCNCCN)(OC)OC | inactive | inactive | inactive | inactive | inactive | inactive | inactive | inactive | – | – | –
Cc1ccc(C(C)C)cc1 | inactive | inactive | inactive | inactive | inactive | inactive | inactive | inactive | – | – | –
Brc1ccc(Oc2ccc(Br)cc2)cc1 | inactive | inactive | inactive | inactive | inactive | inactive | inactive | inactive | – | – | –
CCc1cccc(O)c1 | inactive | inactive | inactive | inactive | inactive | inactive | inactive | inactive | – | – | –
NC(=O)NC(N)=O | inactive | inactive | inactive | inactive | inactive | inactive | inactive | inactive | – | – | –
COC(=O)/C=C\C(=O)OC | inactive | inactive | inactive | – | inactive | inactive | inactive | inactive | inactive | 7.01% (inactive) | 2.62% (inactive)
Cc1cccc(C)c1[N+](=O)[O-] | inactive | inactive | inactive | inactive | inactive | inactive | inactive | inactive | – | – | –
O=[N+]([O-])c1ccccc1C(F)(F)F | inactive | inactive | inactive | – | inactive | inactive | inactive | inactive | inactive | – | -5.97% (inactive) and 7.68% (inactive)
Cc1ccncc1 | inactive | inactive | inactive | inactive | inactive | inactive | inactive | inactive | – | – | –
CC(C)(CO)CO | inactive | inactive | inactive | – | inactive | inactive | inactive | inactive | inactive | – | 2.96% (inactive) and 5.63% (inactive)
COC(=O)CCCCC(=O)OC | inactive | inactive | inactive | inactive | inactive | inactive | inactive | inactive | – | – | –
O=C(O)Cc1c[nH]c2ccccc12 | inactive | inactive | inactive | – | inactive | inactive | inactive | inactive | inactive | – | 5.71% (inactive) and 6.87% (inactive)
Cc1cc(C)cc(O)c1 | inactive | inactive | inactive | – | inactive | inactive | inactive | inactive | inactive | – | 8.03% (inactive) and 0.796% (inactive)
CCc1cccc(CC)c1N | inactive | inactive | inactive | inactive | inactive | inactive | inactive | inactive | – | – | –
CC(=O)CC(=O)N(C)C | inactive | inactive | inactive | inactive | inactive | inactive | inactive | inactive | – | – | –
CS(=O)(=O)c1ccc(Cl)cc1 | inactive | inactive | inactive | – | inactive | inactive | inactive | inactive | inactive | – | 8.49% (inactive)
NC(N)=S | inactive | inactive | inactive | inactive | inactive | inactive | inactive | inactive | – | – | –
Cc1ccc(Cl)cc1 | inactive | inactive | inactive | inactive | inactive | inactive | inactive | inactive | – | – | –

SMILES | Potency [1] | Potency [2] | outcome [3] | Potency [4] | Potency [5] | Potency [6] | Potency [7] | Potency [8] | Potency [9] | activity change, positive = activation ([10]; at 42.5 µM (top of the series)) | activity change, positive = activation ([10]; at 92.4 µM (top of the series))
CC(C)c1ccc(C(C)C)cc1 | inactive | inactive | inactive | inactive | inactive | inactive | inactive | inactive | – | – | –
O=Cc1ccc(CO)o1 | inactive | inactive | inactive | – | inactive | inactive | inactive | inactive | inactive | – | 0.746% (inactive) and -3.97% (inactive)
CCCCCCCCCCCCCC(=O)O | inactive | inactive | inactive | – | inactive | inactive | inactive | inactive | inactive | – | -1.8% (inactive) and -13.1% (inactive)
Oc1ccc(Cc2ccccc2O)cc1 | inactive | inactive | inactive | inactive | inactive | 19.7 µM (active) | inactive | inactive | – | – | –
CN=C(NC#N)NCCSCc1nc[nH]c1C | inactive | inactive | inactive | – | inactive | inactive | inactive | inactive | inactive | – | 2.07% (inactive)
CCCOC(=O)NCCCN(C)C | inactive | inactive | inactive | inactive | inactive | inactive | inactive | inactive | – | – | –
CC(=O)C(C)C | inactive | inactive | inactive | inactive | inactive | inactive | inactive | inactive | – | – | –
CCCCCC(C)=O | inactive | inactive | inactive | – | inactive | inactive | inactive | inactive | inactive | – | 9.83% (inactive) and 4.6% (inactive)
CN1CCCC1=O | inactive | inactive | inactive | inactive | inactive | inactive | inactive | inactive | – | – | –
CCCCCNCCCCC | inactive | inactive | inactive | inactive | inactive | inactive | inactive | inactive | – | – | –
C=CC(=O)NCOCCCC | inactive | inactive | inactive | inactive | inactive | inactive | inactive | inactive | – | – | –
C[n+]1ccn(CCO)c1 | inactive | inactive | inactive | – | inactive | inactive | inactive | inactive | inactive | – | 4.16% (inactive) and -3.23% (inactive)
COc1ccccc1[N+](=O)[O-] | inactive | inactive | inactive | – | inactive | inactive | inactive | inactive | inactive | – | 2.88% (inactive)
NC1CCCCC1N (stereo not given) | inactive | inactive | inactive | – | inactive | inactive | inactive | inactive | inactive | – | 1.49% (inactive) and 5.92% (inactive)
Cc1cc(CC(=O)O)n(C)c1C(=O)c1ccc(Cl)cc1 | inactive | inactive | inactive | inactive | inactive | inactive | inactive | inactive | – | – | –
CCCCCCCCO | inactive | inactive | inactive | inactive | inactive | inactive | inactive | inactive | – | – | –
COc1ccc([C@@H]2CC(=O)c3c(O)cc(O[C@@H]4O[C@H](CO[C@@H]5O[C@@H](C)[C@H](O)[C@@H](O)[C@H]5O)[C@@H](O)[C@H](O)[C@H]4O)cc3O2)cc1OC | inactive | inactive | inactive | inactive | inactive | inactive | inactive | inactive | – | – | –
O=[N+]([O-])c1cc(C(F)(F)F)ccc1Cl | inactive | inactive | inactive | – | inactive | inactive | inactive | inactive | inactive | – | 3.85% (inactive)
COc1c(Cl)ccc(Cl)c1C(=O)O | inactive | inactive | inactive | inactive | inactive | inactive | inactive | inactive | – | – | –
OCc1ccc(Cl)cc1Cl | inactive | inactive | inactive | inactive | inactive | inactive | inactive | inactive | – | – | –

From PubChem BioAssay (Tox21)
